From PubChem BioAssay AID651681 (Broad Institute, 2012)

target: Cyclin-dependent kinase 2 (Homo sapiens) + Cyclin-A2 (Homo sapiens) (UniProt P20248+P24941); experiment: CDK2/cyclin A inhibitors, off-target check, dose response, selectivity assay for Dyrk1A inhibitor project, biochemical, dry powder, set 3 (AID 651681); settings: CDK2/cyclin A ADP-Glo luminescence, histone H1 peptide; series mostly up to 10 µM; inhibition: at the top concentration
Sequence (P20248 whole entry, looked up, one chain of several): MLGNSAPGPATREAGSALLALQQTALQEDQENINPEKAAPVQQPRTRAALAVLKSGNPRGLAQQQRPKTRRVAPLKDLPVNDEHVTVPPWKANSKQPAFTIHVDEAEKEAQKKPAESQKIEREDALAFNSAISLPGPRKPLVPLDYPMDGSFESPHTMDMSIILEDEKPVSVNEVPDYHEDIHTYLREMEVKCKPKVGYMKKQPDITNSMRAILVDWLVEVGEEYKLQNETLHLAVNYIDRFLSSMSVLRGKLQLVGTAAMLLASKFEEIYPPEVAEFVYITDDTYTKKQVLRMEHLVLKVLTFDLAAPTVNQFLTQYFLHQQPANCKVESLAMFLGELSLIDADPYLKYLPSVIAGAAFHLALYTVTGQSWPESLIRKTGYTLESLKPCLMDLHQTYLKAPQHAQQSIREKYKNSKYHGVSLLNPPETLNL

inhibition, inactive:
Cc1cccc2sc(NC(=O)CN(C)S(=O)(=O)c3ccc(Cl)cc3)nc12 6.5%, COc1ccc2nc(NC(=O)C3CCN(S(=O)(=O)c4ccc(C)cc4)CC3)sc2c1 -2.31%, Cc1ccc(S(=O)(=O)N(C)CC(=O)Nc2nc3ccc(Cl)cc3s2)cc1C -1.34%, COc1ccc2c(Cl)c(C(=O)NCc3cccnc3)sc2c1 -2.3%, Cc1ccccc1S(=O)(=O)Cc1ccc(C(=O)NC(C)c2ccc3c(c2)OCCO3)o1 (configuration not stated) -2.08%, CCOc1ccc2nc(NC(=O)C3CCCN(S(=O)(=O)c4cccc5cccnc45)C3)sc2c1 (configuration not stated) -2.57%, COc1ccc(OC)c(C2=Nn3c(nnc3-c3ccncc3)SC2)c1 5.48%, CN(CC(=O)Nc1nccs1)S(=O)(=O)c1ccc(Cl)cc1 8.85%, COc1ccc2nc(NC(=O)C3CCCN(S(=O)(=O)c4cccc5cccnc45)C3)sc2c1 (configuration not stated) -13.3%, COc1ccc2c(Cl)c(C(=O)NCc3ccccc3)sc2c1 0.997%, C=CCn1cnc2scc(-c3ccc(OC)cc3)c2c1=O -4.85%, COc1ccc(C2=Nn3c(nnc3-c3ccncc3)SC2)cc1 9.2%, CN(CC(=O)Nc1nc2ccc(F)cc2s1)S(=O)(=O)c1ccc(Cl)cc1 -5.71%, CC(C)n1cnc2cc(NCc3cccc4ccccc34)ccc21 7.99%, COc1ccc2nc(NC(=O)C3CCN(S(=O)(=O)c4cccc5nonc45)CC3)sc2c1 -12.4%, CN(CC(=O)Nc1nc2ccccc2s1)S(=O)(=O)c1ccc(Cl)cc1 -5.95%, Cc1sc(NC(=O)CSCc2ccccc2)nc1-c1ccccc1 -1.28%, COc1ccc(CNC(=O)c2sc3ccccc3c2Cl)cc1 1.25%, COc1ccc2nc(NC(=O)C3CCCN(S(=O)(=O)c4cccc5nonc45)C3)sc2c1 (configuration not stated) -1.81%, O=C(NCc1ccco1)c1sc2ccccc2c1Cl -15.9%, COc1ccc2nc(NC(=O)C3CCN(S(=O)(=O)c4cccc5nsnc45)CC3)sc2c1 2%, COc1ccc(-c2csc(NC(=O)CSCC(=O)N3CCCC3)n2)cc1 -7.89%
